Results on 40 molecules are retold here after PubChem BioAssay (NCATS).

Each structure is given as a SMILES string. Results filed as inconclusive are left out. Values without a mark were called inactive. Active and inactive are the calls of the source. The call rests on the fitted dose curve; in most records, active means well fitted cell-killing curve with a large enough effect; inconclusive means small, poorly fitted or top-dose-only effect, or effect the other way; inactive means no such curve, though single readings can be large or run the other way.
Potency means the concentration at half of the fitted maximal effect.

The nature of this test: Quantitative High-Throughput drug screen in 47 multiple myeloma cell lines against the NCATS MIPE library collection: H1112_PLB cell viability assay (AID 1918967; further: nearly all actives have a fitted effect of over 30% in size). As to conditions: H1112 myeloma cells viability, ATP luminescence, 48 h; series mostly up to 45.8 µM; viability: at the top concentration. From the text: PI: Beverly A. Mock Ph.D.
Laboratory of Cancer Biology and Genetics,
Center for Cancer Research, National Cancer Institute,
National Institute of Health, Bethesda, Maryland
Drug resistance and disease progression are common in multiple myeloma (MM) patients, underscoring the need for new therapeutic combinations. […] We hypothesized that effective combinations would reduce MYC expression and enhance p16 activity. […] These preclinical data identify potentially useful drug combinations for evaluation in drug-resistant MM and reveal potential mechanisms of combined drug sensitivity.
Described herein is the primary MIPE qHTS used to cherrypick compounds. Validated compounds were then further tested for potential synergistic activiy.
[1] Peat TJ, Gaikwad SM, Dubois W, Gyabaah-Kessie N, Zhang S, Gorjifard S, Phyo Z, Andres M, Hughitt VK, Simpson RM, Miller MA, Girvin AT, Taylor A, Williams D, D'Antonio N, Zhang Y, Rajagopalan A, Flietner E, Wilson K, Zhang X, Shinn P, Klumpp-Thomas C, McKnight C, Itkin Z, Chen L, Kazandijian D, Zhang J, Michalowski AM, Simmons JK, Keats J, Thomas CJ, Mock BA. Drug combinations identified by high-throughput screening promote cell cycle transition and upregulate Smad pathways in myeloma. Cancer Lett. 2023 Aug 1;568:216284. doi: 10.1016/j.canlet.2023.216284. Epub 2023 Jun 24. PMID: 37356470; PMCID: PMC10408729.
SEQUENCE No. (e.g., 1, 2, 3, etc.); […] (e.g., Cells, Incubation, Reagent, etc.); VALUE and DESCRIPTION.
1; Cells; 5 uL; white, solid bottom 1536-well Greiner assay plate.
2; Compounds; 23 nL; Kalypsis pin tool (Wako USA) equipped with a 1536-well pin head to transfer to the assay plates.
3; Incubation; 48 hours; 37C incubation.
4; Reagent;5uL; CellTiter Glo (Promega).
5; Detector; 425V; Luminescence; Viewlux PerkinElmer.
NOTES (numbers refer to Sequence numbers above)
1. The cell-based screening methods employed in this study were like those previously published. Briefly, the corresponding myeloma cell lines were screened in 1,536-well plates with 500 cells, 5-uL per well for inhibition of cell viability (assessed by measuring ATP levels with CellTiterGlo).
2. NCATS MIPE 4.0 library of approved and investigational drugs were added using the Kalypsis pin tool. Wells treated with DMSO only for 100% viability and media only wells for 0% viability were used as controls.
3. The assay plates were covered and incubated for 48 hours in a 37C, 5% CO2 incubator with controlled humidity.
4. After 48 hours, CellTilter-GloTM luminescent substrate mix (Promega) reagent was added to the assay plate and plates we incubated for 5 min at room temperature.
5. Signal was measured as median relative luminescence units on a ViewLux (PerkinElmer) multiplate reader.
[1] Heske CM, Davis MI, Baumgart JT, Wilson K, Gormally MV, Chen L, Zhang X, Ceribelli M, Duveau DY, Guha R, Ferrer M, Arnaldez FI, Ji J, Tran HL, Zhang Y, Mendoza A, Helman LJ, Thomas CJ. Matrix Screen Identifies Synergistic Combination of PARP Inhibitors and Nicotinamide Phosphoribosyltransferase (NAMPT) Inhibitors in Ewing Sarcoma. Clin Cancer Res. 2017 Dec 1;23(23):7301-7311. doi: 10.1158/1078-0432.CCR-17-1121. Epub 2017 Sep 12. PMID: 28899971; PMCID: PMC6636827.
On to `Oc1ccc2c3c1O[C@H]1c4[nH]c5c(c4C[C@@]4(O)[C@@H](C2)N(CC2CC2)CC[C@]314)C[C@@]1(O)[C@H]2Cc3ccc(O)c4c3[C@@]1(CCN2CC1CC1)[C@H]5O4`, for which the “viability” value was 101%. Take `CCOC(=O)Nc1ccc(NCc2ccc(F)cc2)cc1N`: the Potency was 10.5 µM (active). Still for that read-out and setting: then `COc1ccc(N(C(=O)Oc2c(C)cccc2C)c2ccnc(Nc3ccc(N4CCN(C)CC4)cc3)n2)c(OC)c1`, with 0.372 µM (active). Regarding `O=C(O)CNC(=O)c1c(O)c2ccccc2n(Cc2ccccc2)c1=O`, the “viability” value is 113%. Regarding `CC(C)N[C@@H]1CCn2c(=O)[nH]c3cccc(c32)[C@@H]1O`, the Potency is 7.43 µM (active). Consider `C=C[C@@H]1CN2CCC1C[C@H]2[C@H](O)c1ccnc2ccccc12` (stereo not given in full), for which the Potency was 13.2 µM (active). As to `C[C@]12CCC(=O)C(O)=C1CC[C@@H]1[C@H]3CCC(=O)[C@@]3(C)CC[C@@H]12`, the “viability” value was 93%.

For the molecule `COC[C@H]1OC(=O)c2coc3c2[C@@]1(C)C1=C(C3=O)[C@@H]2CC[C@H](O)[C@@]2(C)C[C@@H]1OC(C)=O`, the Potency is 1.05 µM (active). With `C[C@]12CC[C@H]3[C@@H](CCC4=CC(=O)CC[C@@]43C)[C@H]1CC[C@H]2O`, the “viability” value was 110%. Regarding `CC(C)(C)[C@]1(O)C[C@@H]2OC(=O)C[C@@]23C(=O)O[C@@H]2OC(=O)[C@H](O)C213` (stereo not given in full), the “viability” value was 112%. For `CC[C@@H]1[C@@H](C)O[C@@](O)([C@@H](C)[C@H](O)[C@H](C)[C@H]2OC(=O)C=CC=C[C@@H](C)[C@@H]([C@@H](C)[C@@H](O)[C@H](C)[C@@]3(O)C[C@H](O[C@H]4C[C@H](O)[C@H](O)[C@H](C)O4)[C@H](CC)[C@@H](C)O3)OC(=O)C=CC=C[C@@H]2C)C[C@H]1O[C@H]1C[C@H](O)[C@H](O)[C@H](C)O1`, the Potency was 1.05 µM (active). On to `CO[C@H]1CCC(O[C@H]2C[C@H]([C@]3(C)CC[C@]4(C[C@H](O)[C@@H](C)[C@@H]([C@@H](C)C=C(C)C(=O)[C@H](C)C[C@H](C)C(=O)O)O4)O3)O[C@]3(O[C@@H]([C@H]4O[C@@](O)(CO)[C@H](C)C[C@H]4C)C[C@H]3C)[C@H]2C)O[C@H]1C` (stereo not given in full), for which the Potency is 0.662 µM (active).

Regarding `CCOC(=O)c1cncn1[C@H](C)c1ccccc1`, the “viability” value is 90.7%.

Consider `C1=C2CCCN[C@H]2[C@@H]2C[C@H]1[C@@H]1CCCCN1C2`, for which the “viability” value was 110%. Regarding `CC1=C(O)C(=O)C=C2C1=CC=C1[C@@]2(C)CC[C@@]2(C)[C@@H]3C[C@](C)(C(=O)O)CC[C@]3(C)CC[C@]12C`, the Potency is 1.32 µM (active). As to `CC=C(C)C(=O)O[C@H]1C(C)=C2[C@@H]3OC(=O)[C@@](C)(O)[C@@]3(O)[C@@H](OC(=O)CCC)C[C@](C)(OC(C)=O)[C@@H]2[C@@H]1OC(=O)CCCCCCC`, the Potency is 0.526 µM (active).

As for `CCC(=O)OC1CCC2C3CCC4=CC(=O)CC[C@@]4(C)C3CC[C@]12C` (stereo not given in full), the “viability” value is 122%. On to `CN1CCN(c2ccc([N+](=O)[O-])c3no[n+]([O-])c23)CC1`, for which the Potency was 23.5 µM (active).

`Cc1c(N)nc([C@H](CC(N)=O)NC[C@@H](N)C(N)=O)nc1C(=O)N[C@H](C(=O)N[C@@H](C)[C@H](O)[C@@H](C)C(=O)N[C@@H](C(=O)NCCc1nc(-c2nc(C(=O)NCCC[S+](C)C)cs2)cs1)[C@@H](C)O)C(O[C@H]1O[C@H](CO)[C@H](O)[C@@H](O)[C@@H]1O[C@H]1O[C@H](CO)[C@@H](O)[C@H](OC(N)=O)[C@H]1O)c1cnc[nH]1` (stereo not given in full): the Potency is 5.9 µM (active). On to `CC(=O)N(C)c1cccc(-c2ccnc3c(C(=O)c4cccs4)cnn23)c1`, for which the “viability” value was 99.4%.

`O=c1[nH]c2ccccc2n1C1CCN(Cc2ccc(-c3[nH]c4cc5ncnc5cc4nc3-c3ccccc3)cc2)CC1`: the Potency was 0.833 µM (active).

Turning to `COC(=O)[C@@H](N)CCCN=C(N)N[N+](=O)[O-]`, the “viability” value was 128%. Turning to `CCCCCC[C@H]1C(=O)O[C@H](C)[C@H](NC(=O)c2cccc(NC=O)c2O)C(=O)O[C@@H](C)[C@@H]1OC(=O)CC(C)C`, the Potency was 0.132 µM (active). The same measure, in the same setting: then `COc1cc([C@@H]2c3cc4c(cc3[C@@H](O)C3COC(=O)C32)OCO4)cc(OC)c1O` (stereo not given in full), with 0.0526 µM (active). Consider `C#C[C@]1(O)C=C[C@@H]2[C@@H]3CCC4=CC(=O)CC[C@@H]4[C@H]3CC[C@@]21CC`, for which the “viability” value was 109%. Same read-out and setting: under `C[C@@H]1[C@H](O)[C@@H](C)C=CC=CCCC=CC=CC=CC=C[C@H](O[C@H]2O[C@@H](C)[C@H](O)[C@@H](N)[C@@H]2O)CC2O[C@](O)(C[C@@H](O)[C@H](O)CC[C@@H](O)C[C@@H](O)C[C@@H](O)CC(=O)O[C@H]1C)C[C@H](O)[C@H]2C(=O)O` stands 115%. Still for that read-out and setting: then `COc1cccc2c1[C@]13CCN(CC4CC4)[C@H](C2)[C@]1(OC)CCC(=O)C3`, with 99.5%; and `C[C@]12CC[C@@H]3[C@@H](CCC4=CC(=O)CC[C@@H]43)[C@@H]1CC[C@@H]2OC(=O)CCc1ccccc1`, with 112%. Consider `CC(C)(O)C=CC(=O)[C@](C)(O)[C@H]1[C@H](O)C[C@]2(C)[C@@H]3CC=C4[C@@H](C=C(O)C(=O)C4(C)C)[C@]3(C)C(=O)C[C@@]12C`, for which the Potency is 2.09 µM (active). For `Clc1ccccc1C(c1ccccc1)(c1ccccc1)n1cccn1`, the “viability” value is 111%.

For `C[C@H]1CCCC=CC2C[C@H](O)C[C@@H]2[C@H](O)C=CC(=O)O1` (stereo not given in full), the “viability” value was 27.6%. Still for that read-out and setting: under `CC(C)N(CCNC(=O)CN1CCCC1=O)C(C)C` stands 107%. Turning to `C=CCON=C(C[C@H]1O[C@@H]2O[C@]3(C)CC[C@@H]4[C@H](C)CC[C@@H]([C@H]1C)[C@@]24OO3)[C@H]1O[C@@H]2O[C@]3(C)CC[C@H]4[C@H](C)CC[C@@H]([C@@H]1C)[C@@]24OO3`, the Potency is 0.469 µM (active). The same measure, in the same setting: then `COc1ccc2c(c[n+](C)c3c4cc5c(cc4ccc23)OCO5)c1OC`, with 7.43 µM (active).

Regarding `CCCC[N+]1(C)[C@H]2CC(OC(=O)[C@H](CO)c3ccccc3)C[C@H]1[C@H]1O[C@H]12` (stereo not given in full), the “viability” value was 93.1%.

In the case of `C[C@@H]1O[C@@H](O[C@@H]2C=C3CC[C@@H]4[C@@H](CC[C@]5(C)[C@H](c6ccc(=O)oc6)CC[C@@]45O)[C@@]3(C)CC2)[C@H](O)[C@H](O)[C@H]1O`, the Potency was 0.0418 µM (active). `NC1CC1c1ccccc1` (stereo not given): the “viability” value is 102%. With `CCN1CCN(C(=O)Cc2ccc(Nc3ncc(F)c(Nc4ccc(C(=O)Nc5ccccc5Cl)cc4)n3)cc2)CC1`, the Potency is 6.62 µM (active). With `O=C(Oc1ccc([N+](=O)[O-])cc1)N1CCC(C(O)(c2ccc3c(c2)OCO3)c2ccc3c(c2)OCO3)CC1`, the Potency is 10.5 µM (active). For the molecule `CCc1c(C(=O)C(N)=O)c2c(OCC(=O)O)cccc2n1Cc1ccccc1`, the “viability” value was 118%.
